# Hits are enriched below; roughly 10% of the tested compounds scored in any of these assays.
# JMJD2A Tudor inh – blocks the human JMJD2A Tudor domain; O75164; AlphaScreen JMJD2A-Tudor / H3K4me3 peptide binding; Potency, µM (titrated, usually from 114 µM), for the others: at the top dose activity change, negative = inhibition, usual class: inhibitors; hit rate 4.4% among 390,000; AID 504339; note: % is set by controls: 0 for no effect and ±100 for the full control effect; nearly all actives have a fitted effect of over 50% in size
# HP1b binding inh – HP1-beta chromodomain-methylated histone interaction inhibition; P83916; AlphaScreen HP1-beta / biotin-H3K9me3 peptide binding; Potency, µM (doses to about 114 µM), for the others: at the top dose activity change, negative = inhibition, most hits filed as inhibitors; hit rate 0.56% among 390,000; note: nearly all actives have a fitted effect of over 70% in size
# Target sequence (P83916 whole entry, looked up): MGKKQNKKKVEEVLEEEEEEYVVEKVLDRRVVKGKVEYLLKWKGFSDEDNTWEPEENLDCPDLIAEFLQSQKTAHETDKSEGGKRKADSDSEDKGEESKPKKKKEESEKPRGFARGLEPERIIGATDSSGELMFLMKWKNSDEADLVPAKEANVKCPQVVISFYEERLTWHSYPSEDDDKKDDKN
#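 AlphaScreen: HP1-beta (50 nM) preformed 30 min with biotin-H3(1-18)K9me3 peptide (50 nM) in PBS pH 7.4, 0.01% Tween-20. Compound added for 30 min at RT, then streptavidin donor/nickel chelate acceptor beads (10 ug/mL) for 30 min.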
# G9a inh – G9a (human) methyltransferase inhibition; hit rate 8.8% among 350,000; AID 504332; Potency, µM (top dose mostly 102 µM), for the others: top-dose activity, negative = inhibition, most hits filed as inhibitors; Q96KQ7; G9a H3K9 monomethylation, AlphaScreen, 2 h; note: % is set by controls: 0 for no effect and ±100 for the full control effect; nearly all actives have a fitted effect of over 75% in size
# Target sequence (Q96KQ7 913-1193 limits assumed): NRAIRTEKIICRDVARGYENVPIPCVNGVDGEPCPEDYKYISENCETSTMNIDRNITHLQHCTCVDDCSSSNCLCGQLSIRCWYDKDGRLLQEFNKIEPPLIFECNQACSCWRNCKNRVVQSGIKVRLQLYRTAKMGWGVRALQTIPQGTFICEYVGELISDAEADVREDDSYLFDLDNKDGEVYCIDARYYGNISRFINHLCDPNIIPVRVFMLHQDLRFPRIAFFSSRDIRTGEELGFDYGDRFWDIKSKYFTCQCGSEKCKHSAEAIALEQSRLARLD
#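 Step 1: enzyme (final 20 nM) with compound, 15 min RT. Step 2: substrate peptide 500 nM and SAM 20 uM, 2 h RT. Step 3: anti-H3K9me1 antibody and AlphaScreen beads, 10 min, then plate read.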
# GLS inh – inhibitors of human glutaminase (GLS). GLS enzymatic activity, qHTS titration. Potency, µM (titrated, usually from 45.5 µM), inactives show top-dose activity change, negative = inhibition, hits mostly inhibitors. hit rate 0.21% among 410,000. AID 624170; note: % is set by controls: 0 for no effect and ±100 for the full control effect
#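 Human kidney-isoform GLS in 45 mM KH2PO4 pH 8.2, 0.02% Tween-20, with compound, started with 1mM L-Glutamine (added stock). Glutamate oxidase/HRP/Amplex red coupled fluorescence read at start and after 30 min at RT.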
# BAZ2B block – BAZ2B (human) inhibition. AlphaScreen BAZ2B-H3K14Ac peptide displacement. AID 504333. Potency, µM (doses to about 114 µM), without a hit: top-dose activity change, negative = inhibition, hits mostly inhibitors. hit rate 4.4% among 360,000; note: % is set by controls: 0 for no effect and ±100 for the full control effect; nearly all actives have a fitted effect of over 60% in size
#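 AlphaScreen displacement: compounds (up to 110uM) incubated 30 min at room temperature with a preformed 50 nM BAZ2B/50 nM biotinylated H3K14Ac peptide complex in PBS pH 7.4 with Tween-20. Donor and acceptor beads at 10 ug/mL final added, 20 min light-protected before reading.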
# Active calls of the source: *; ? = inconclusive; · = no result given; [ ] = another dose, or the depositor's remark. Calls come from the whole dose curve; as a rule, active = well fitted curve in the direction sought with a large enough effect; inconclusive = small, poorly fitted or top-dose-only effect, or another doubt; inactive = no such curve, though single readings can be large; an effect the other way counts as inactive or inconclusive. Potency is the fitted concentration of half-maximal effect.
SMILES,JMJD2A Tudor inh,HP1b binding inh,G9a inh,GLS inh,BAZ2B block
O=C(CN1C(=O)c2ccccc2C1=O)Nc1ccccc1,-10%,26%,18%,19%,7%
O=C(c1cc([N+](=O)[O-])cc([N+](=O)[O-])c1)N(Cc1nnc(-c2ccccc2Cl)o1)C1CC1,?,15%,?,14%,-30%
COc1cccc(NC(=O)CN(C)CC(=O)Nc2ccc(Cl)cc2[N+](=O)[O-])c1,?,?,40µM*,-6%,50µM*
CN1CCN(C(=S)c2cn(CCOc3ccccc3F)c3ccccc23)CC1,50µM*,?,35µM*,-22%,?
COc1cccc(Nc2nc(-c3sc(NC(=O)c4ccccc4)nc3C)cs2)c1,79µM*,?,50µM*,-3%,?
CCOC(=O)CNC(=O)N1CCc2cc(S(=O)(=O)N3CCC(C)CC3)ccc21,-10%,17%,-1%[59 µM],-4%,4%
Clc1ccc(OCCCN2CCCCC2)c(Br)c1,4µM*,?,3.5µM*,-1%,79µM*
Cc1ccccc1Nc1nc(N)[nH]c(=O)c1N=O,·,·,·,31%,·
N#Cc1nc(-c2ccccc2)oc1N1CCCCC1,-16%,-19%,?,7%,-33%
O=C(O)c1c2c(nc3ccccc13)/C(=C/c1ccc(O)cc1)CC2,56µM*,-20%,22µM*,?,40µM*
COc1ccc(-c2nn(C)c3sc(C(=O)Nc4cc(OC)c(OC)c(OC)c4)cc23)cc1OC,?,-18%,?,-13%,·
Nc1nnc(CC(=O)N/N=C/c2ccc(-c3cccc(C(=O)O)c3)o2)s1,?,8%,?,16%,-23%
COc1ccc(OCC(O)CN(CC(O)COc2ccc(OC)cc2)c2cccc(O)c2)cc1 (stereo unspecified),?,-16%,50µM*,-1%,45µM*
COc1ccc(C2C=C(Nc3ccccc3)C(=O)N2c2ccccc2)cc1OC (stereo unspecified),-23%,7%,8.9µM*,10%,-38%
CC(CC(c1ccccc1)c1ccccc1)NC(C)(C)C (stereo unspecified),·,·,·,9%,·
CCS(=O)(=O)NC(C)C(c1cccs1)N1CCN(c2ccc(OC)cc2)CC1 (stereo unspecified),-31%,-17%,14µM*,66%,·
CCN(CC)c1ccc(/C=C2\NC(=O)NC2=O)cc1,-16%,7%,-17%,8%,-4%
Cc1c(C)n(CC(O)CN2CCN(C)CC2)c2ccccc12 (stereo unspecified),-31%,4%[57 µM],?,-6%,-35%
Cc1cc(C(=O)CSc2nnc(N)s2)c(C)n1-c1c(C)n(C)n(-c2ccccc2)c1=O,-24%,1%,50µM*,1%,-9%
COc1ccc(CCN2C(=O)NC(NC(C)=O)(C(F)(F)F)C2=O)cc1OC (stereo unspecified),0%,48%,-9%[59 µM],-3%,-5%
CN(C)CCCN(C(=O)c1ccc2c(c1)CCCC2)c1nc2ccc(F)cc2s1,?,-21%,45µM*,3%,?
CCOc1ccc(-n2c(C)cc(/C=C3/C(=N)N4C(=NC3=O)SN=C4S(C)(=O)=O)c2C)cc1,?,10%,28µM*,19%,56µM*
C[n+]1c(-c2ccccc2)cc2c(=Cc3ccccc3)c3ccccc3n21,40µM*,?,·,-25%,·
CCOc1ccc(NC(=O)CCN2C(=O)c3cccc([N+](=O)[O-])c3C2=O)cc1,-12%,16%,·,-5%,-35%
CCOCCOC(=O)C1=C(C)Nc2ccc(C)cc2S1,14µM*,-43%,16µM*,9%,?
SMILES,JMJD2A Tudor inh,HP1b binding inh,G9a inh,GLS inh,BAZ2B block
O=[N+]([O-])c1ccc(C=Nc2ccccc2)cc1,·,·,·,21%,·
C/C(=N\NC(=O)c1cc(O)cc(O)c1)c1ccc(NC(=O)Cc2ccccc2)cc1,14µM*,32µM*,8.9µM*,34%,8.9µM*
COc1ccc(C2=C(N3CCN(c4cc(Cl)ccc4C)CC3)c3ccccc3C2=O)cc1,6.3µM*,?,3.5µM*,-9%,2.8µM*
CCCCC(=O)OCC(=O)[C@]1(O)Cc2c(O)c3c(c(O)c2[C@H](OC2CC(NC(=O)C(F)(F)F)C(O)C(C)O2)C1)C(=O)c1c(OC)cccc1C3=O (stereo partly specified),·,·,8.9µM*,10%,·
CC(=O)N1CCc2c(sc3c2c(=O)n(-c2ccccc2)c(=O)n3CC(=O)Nc2ccccc2)C1,79µM*,9%,6%[59 µM],1%,-2%
COc1ccc(C(=O)O)cc1NC(=S)NC(=O)CSc1ccc(Cl)cc1,-14%,9%,-44%,-4%,-25%
CCCn1c(SCc2nc3ccccc3s2)n[nH]c1=O,?,-15%,56µM*,1%,-12%
CCN(CC)CCOc1ccc2c(c1)C(=NO)c1cc(OCCN(CC)CC)ccc1-2,-27%,-7%,?,60%,8%[57.1 µM]
N#Cc1ccc(N2C(=O)[C@@H]3C(C(=O)c4cnccn4)=NN[C@@H]3C2=O)cc1,16µM*,25%,·,1%,56µM*
CN(C)C(=S)Oc1ccccc1C1(C)OCCO1,·,·,·,0%,·
CCn1cc2nc(SCC(=O)Nc3cc(OC)cc(OC)c3)n(Cc3ccc(Cl)cc3)c(=O)c2n1,-14%,43%,-4%[59 µM],1%,-1%
CCCCN(C)C(=O)c1ccc(S(=O)(=O)N2CCOCC2)cc1,-3%,11%,0%[59 µM],7%,-4%
Cc1ccc(NC(=O)c2cn3c4c(ccc(Cl)c4c2=O)OC(C)C3)c(C)c1 (stereo unspecified),-11%,9%,-11%[59 µM],0%,2%
C=CCNC(=O)NC(=O)CN1C(=O)NC(c2ccccc2)(c2ccccc2)C1=O,-19%,-2%,10%,?,-11%
CCCNC(=O)Cn1c(=O)/c(=C/c2ccc(-c3ccc([N+](=O)[O-])cc3)o2)s/c1=C\C(=O)C(C)(C)C,-8%,9%,·,-8%,·
C=CC1=C(C(=O)O)N2C(=O)C(NC(=O)/C(=N\O)c3csc(N)n3)C2SC1 (stereo unspecified),·,·,1%[2.33 µM],?,·
NC(=O)c1ccc(N2CCN(c3ccccc3O)CC2)c([N+](=O)[O-])c1,-23%,17%,?,11µM*,?
COc1ccc(CC(=O)Nc2cc(NC(=O)Cc3ccc(OC)c(OC)c3)cc(C(=O)O)c2)cc1OC,-18%,17%,·,-14%,?
O=C(Nc1nnc(-c2cccs2)s1)c1cccc(F)c1,-9%,23%,32µM*,-1%,-20%
O=C1NC(=O)C(=C2CCOC2=O)N1,·,·,·,1%,·
Cc1nc2ccccc2n1-c1ccccc1,3%,34%,-6%,-7%,13%
CCC1(c2ccccc2)NC(=O)N(CC(=O)Nc2ccccc2N2CCCC2)C1=O (stereo unspecified),-34%,-4%,40µM*,-27%,-13%
O=c1cc(CN2CCN(Cc3ccccc3)CC2)c2ccc(O)c(O)c2o1,?,4%,35µM*,?,40µM*
CCC(=O)OCC(=O)C1(OC(=O)CC)C(C)CC2C3CCC4=CC(=O)C=CC4(C)C3(Cl)C(O)CC21C (stereo unspecified),·,·,-14%[2.33 µM],1%,·
O=C(NCCN1CCOCC1)/C(=C/c1ccco1)NC(=O)c1ccccc1,-14%,12%,?,5%,-30%

# Bioassay records (PubChem BioAssay)
